Screening results from PubChem.
miR122 inh: activators of miR-122 sensor in Huh7 cells; AID 623901; activation, % at 12.5 µM; 340,000 tested, 0.14% active; Huh7 psiCHECK-miR122 Renilla luciferase sensor, 48 h;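 active means mean activation of 30% or more, with every replicate also reaching 30%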;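 further: higher luciferase signal means stronger suppression of miR-122 activity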
Of the large screens only hits and unclear results are named; the others gave an inactive call. Many of the other results were omitted from the sample, so hits are more common in it than they were.

CCc1ccc(NC(=O)CN2CCc3ccccc3C2)cc1	none
CCCNC(=O)N(C)C[C@H]1Oc2cc(C#Cc3cccc(F)c3)ccc2S(=O)(=O)N([C@H](C)CO)C[C@@H]1C	none
CCOC(=O)CCS(=O)(=O)c1nc(-c2ccccc2)cc(C(F)(F)F)n1	miR122 inh 51.4
COCC#Cc1cnc2c(c1)C(=O)N([C@@H](C)CO)C[C@H](C)[C@H](CN(C)S(=O)(=O)c1cccc(OC)c1)O2	none
COc1cccc(-c2cnc3c(c2)C(=O)N([C@@H](C)CO)C[C@@H](C)[C@H](CN(C)Cc2cccnc2)O3)c1	none
C[C@@H]1CN([C@H](C)CO)C(=O)c2cc(C#CC3(O)CCCC3)cnc2O[C@H]1CN(C)C(=O)C1CCCCC1	none
CCOC(=O)Nc1cc2c(c(N)n1)N=C(c1ccccc1)CN2	none
CC(=O)Nc1ccc(S(=O)(=O)NCCc2ccc(S(N)(=O)=O)cc2)cc1	none
Cc1ccc(-c2ccc3c(c2)O[C@@H](CN(C)C(=O)NC(C)C)[C@H](C)CN([C@H](C)CO)S3(=O)=O)cc1	none
CCc1nnc(SCC(=O)Nc2ccc(N3CCOCC3)cc2)o1	miR122 inh 32
CCCCCCNS(=O)(=O)c1ccc(Cl)s1	none
C[C@H]1CN([C@@H](C)CO)C(=O)c2cc(-c3cccc(F)c3)cnc2O[C@@H]1CN(C)C(=O)C1CCOCC1	none
CC(C)C#Cc1ccc2c(c1)O[C@@H](CN(C)CC1CCCC1)[C@H](C)CN([C@@H](C)CO)S2(=O)=O	none
C[C@@H]1CN([C@H](C)CO)C(=O)c2cc(-c3cccc(F)c3)cnc2O[C@H]1CN(C)CC1CCCC1	none
C[C@H](CO)N1C[C@H](C)[C@@H](CN(C)Cc2ccc(C(F)(F)F)cc2)Oc2c(cccc2N(C)C)C1=O	none
Cc1ccc(-c2cnc3c(c2)C(=O)N([C@@H](C)CO)C[C@H](C)[C@H](CN(C)C(=O)Cc2cccnc2)O3)cc1	none
COC(=O)[C@@H]1Cc2c([nH]c3ccccc23)C(C)(C)N1C(=O)CCl	miR122 inh 32
C[C@H]1CN([C@@H](C)CO)S(=O)(=O)c2ccc(-c3ccc(C(=O)N(C)C)cc3)cc2O[C@@H]1CN(C)C	none
Cc1cccc(NS(=O)(=O)c2cccc(C(=O)N3CCCCCCC3)c2)c1	none
C[C@H]1CN([C@@H](C)CO)C(=O)c2cc(-c3ccc(F)cc3)cnc2O[C@H]1CN(C)Cc1ccc(C(=O)O)cc1	none
C[C@@H]1CN([C@H](C)CO)C(=O)c2cc(NC(=O)Cc3cn(C)c4ccccc34)ccc2O[C@@H]1CN(C)S(=O)(=O)c1ccc(Cl)cc1	none
C[C@H](CO)N1C[C@H](C)[C@H](CN(C)CC2CCOCC2)Oc2ncc(-c3cncnc3)cc2C1=O	none
CC(=O)N(C)C[C@H]1Oc2cc(C#C[C@@H](C)O)ccc2S(=O)(=O)N([C@H](C)CO)C[C@H]1C	none
Cc1cc(NS(=O)(=O)c2ccc(NC(=O)C(CC(C)C)N3C(=O)c4ccccc4C3=O)cc2)nc(C)n1 (configuration not stated)	miR122 inh 35
C[C@H]1CN([C@@H](C)CO)S(=O)(=O)c2ccc(C3=CCCCC3)cc2O[C@H]1CN(C)C(=O)CC1CC1	none
C[C@@H]1CN([C@H](C)CO)S(=O)(=O)c2ccc(C3=CCCCC3)cc2O[C@@H]1CN(C)C(=O)Nc1ccc2c(c1)OCO2	miR122 inh 31.8
C/C=C/c1ccc2c(c1)O[C@H](CN(C)C(=O)c1cccnc1)[C@@H](C)CN([C@@H](C)CO)S2(=O)=O	none
C[C@@H]1CN([C@@H](C)CO)S(=O)(=O)c2ccc(-c3ccc(C(=O)N(C)C)cc3)cc2O[C@@H]1CN(C)C	none
CCC(=O)Nc1ccc2c(c1)C(=O)N(C)C[C@H](OC)[C@@H](C)CN(C(C)=O)[C@H](C)CO2	none
C[C@H]1CN([C@@H](C)CO)S(=O)(=O)c2ccc(-c3cccnc3)cc2O[C@@H]1CN(C)Cc1ccccn1	none
O=C(Nc1ccccc1F)N1C[C@@H]2[C@H](c3ccccc31)[C@@H](CO)N2C(=O)C1CCCC1	none
COc1cccc(/C=N/Nc2ccc([N+](=O)[O-])cn2)c1O	miR122 inh 33
C[C@H](CO)N1C[C@H](C)[C@@H](CN(C)Cc2cccnc2)Oc2ncc(C#Cc3ccccn3)cc2C1=O	none
Cc1noc(C)c1NC(=O)N(C)C[C@H]1Oc2ncc(C#CCC(C)C)cc2C(=O)N([C@@H](C)CO)C[C@H]1C	none
C[C@H]1CN([C@@H](C)CO)S(=O)(=O)c2ccc(Br)cc2O[C@H]1CN(C)CC1CCOCC1	none
C[C@@H]1CN([C@@H](C)CO)S(=O)(=O)c2ccc(-c3ccccc3F)cc2O[C@@H]1CN(C)Cc1cccnc1	miR122 inh 49
COc1ccccc1-c1cnc2c(c1)C(=O)N([C@H](C)CO)C[C@H](C)[C@@H](CN(C)C(=O)CN(C)C)O2	none
C[C@H]1CN([C@@H](C)CO)C(=O)c2cc(C#Cc3ccccc3F)cnc2O[C@@H]1CN(C)S(=O)(=O)c1ccccc1	none
CCC(=O)N(C)C[C@@H]1Oc2ncc(C#C[C@H](C)O)cc2C(=O)N([C@@H](C)CO)C[C@H]1C	none
COc1ccc(C#Cc2ccc3c(c2)O[C@H](CN(C)C)[C@@H](C)CN([C@H](C)CO)S3(=O)=O)cc1	none
C[C@H](O)C#Cc1ccc2c(c1)O[C@@H](CN(C)Cc1cccnc1)[C@@H](C)CN([C@H](C)CO)S2(=O)=O	none
CCCC(=O)Nc1ccc2c(c1)C(=O)N(C)C[C@@H](OC)[C@H](C)CN(CCC)[C@H](C)CO2	none
COc1ccc(-c2oc3ncn(CCN4CCOCC4)c(=N)c3c2-c2ccc(OC)cc2)cc1	miR122 inh 42
CC(=O)N(C)C[C@@H]1Oc2cc(C#C[C@@H](C)O)ccc2S(=O)(=O)N([C@@H](C)CO)C[C@@H]1C	none
CCCC#Cc1ccc2c(c1)O[C@@H](CN(C)C(=O)CC)[C@H](C)CN([C@@H](C)CO)S2(=O)=O	none
C[C@H](CO)N1C[C@H](C)[C@H](CN(C)Cc2ccc(-c3ccccc3)cc2)Oc2cc(C#C[C@@H](C)O)ccc2S1(=O)=O	miR122 inh 40.7
COc1ccc(C(=O)Nc2ccc3c(c2)OC[C@@H](C)N(C)C[C@H](C)[C@@H](OC)CN(C)C3=O)cc1	none
COCC#Cc1cnc2c(c1)C(=O)N([C@@H](C)CO)C[C@H](C)[C@@H](CN(C)C(=O)Cc1ccccc1)O2	none
C=CCc1c(OC)ccc2ccc(=O)oc12	miR122 inh 32
CC(C)C#Cc1ccc2c(c1)O[C@H](CN(C)C(=O)CN(C)C)[C@@H](C)CN([C@H](C)CO)S2(=O)=O	none
Cc1ccsc1/C=N/NC(=O)CSCc1ccc(Cl)cc1	miR122 inh 35.8
O=C(N[C@H]1CC[C@H](CCn2cc(C3(O)CCCC3)nn2)O[C@H]1CO)c1ccccc1F	miR122 inh 42.3
C[C@H]1CN([C@@H](C)CO)C(=O)c2cc(-c3ccccc3F)cnc2O[C@@H]1CN(C)Cc1ccccc1F	none
COc1ccccc1-c1ccc2c(c1)O[C@@H](CN(C)C(=O)Nc1ccccc1)[C@H](C)CN([C@H](C)CO)S2(=O)=O	none
C[C@@H]1CN([C@@H](C)CO)C(=O)c2cc(C#CC3(O)CCCC3)cnc2O[C@H]1CN(C)Cc1ccncc1	none
CN[C@H]1C[C@H]2c3[nH]c4ccc(-c5ccc(OC)cc5)cc4c3CCN2C(=O)[C@H]1[C@H](C)O	miR122 inh 32
C[C@H](CO)N1C[C@H](C)[C@H](CN(C)Cc2ccc(C(=O)Nc3ccccc3N)cc2)Oc2ccc(NC(=O)Nc3ccc(F)cc3)cc2CC1=O	none
CCCNC(=O)C[C@@H]1CC[C@H]2[C@H](COc3ccc(NC(=O)Cc4cccs4)cc3C(=O)N2C)O1	none
C[C@@H]1CN([C@@H](C)CO)S(=O)(=O)c2ccc(-c3ccncc3)cc2O[C@H]1CN(C)Cc1cncnc1	none
C[C@H]1CN([C@@H](C)CO)C(=O)c2cc(/C=C/c3ccccc3)cnc2O[C@H]1CN(C)C(=O)c1cccnc1	none
CC(=O)N(C)C[C@H]1Oc2cc(C#C[C@@H](C)O)ccc2S(=O)(=O)N([C@H](C)CO)C[C@@H]1C	none
CCC(=O)Nc1ccc2c(c1)OC[C@H](C)NC[C@@H](C)[C@H](OC)CN(C)C2=O	none
C[C@H]1CN([C@@H](C)CO)C(=O)c2cc(C#CCc3ccccc3)cnc2O[C@@H]1CN(C)C(=O)C1CCCCC1	none
